# A selection: hits, their analogues and other compounds. The true share with any hit is near 2.9%.
# PvdQ acylase: blocks Pseudomonas aeruginosa PvdQ acylase activity | purified PvdQ acylase, fluorescence plate reader | inhibition, % at 10 µM | 340,000 compounds, 0.063% hits; in the data active = inhibition above about 30%, passing the limit was not always enough; inconclusive = no clear call, values can overlap the other calls
# Vif inh: HIV Vif inhibition; inhibition, % at 7.49 µM; HEK293T cells, Vif self-association by quenched fluorescence, imaging, 24 h; 340,000 compounds, 0.35% hits; AID 602346; in the data active = inhibition above about 50%, passing the limit was not always enough; inconclusive = no clear call, values can overlap the other calls; inactive = below about 31%
# MITF act: activators of MITF-driven TRPM1 promoter activity in SK-MEL-5 cells; SK-MEL-5 TRPM1-promoter luciferase, 24 h; % of positive control, neutral wells = 0; activation, % at 12.5 µM; 300,000 compounds, 0.75% hits; AID 588334;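 active = mean activation of at least 80% with every replicate also reaching 80%; inconclusive = mean reaches 80% but some replicate falls short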
# esBAF inh: blocks esBAF chromatin remodeling in mouse ES cells | reporter increase, % at 12.5 µM | AID 602393 | Bmi1-luciferase knock-in reporter, 24 h; 100% = twice the neutral-well signal | 350,000 compounds, 2% hits; in the data active = activation above about 40%; inconclusive = no clear call, values can overlap the other calls;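 note: a rise in the Bmi1 reporter signal indicates esBAF inhibition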
# Wnt act: activators of Wnt/beta-catenin signaling. activation, % at 9.35 µM. 300,000 compounds, 1.2% hits. Wnt/beta-catenin reporter cell assay, activator, plate reader; in the data active = activation above about 30%, passing the limit was not always enough; inconclusive = no clear call, values can overlap the other calls
# Glyco luc inh: blocks N-linked glycosylation in D54 reporter cells; 360,000 compounds, 0.23% hits; reporter increase, % at 12.5 µM; AID 588692; D54 ERlucT glycosylation luciferase reporter, 24 h; percent of 100 nM tunicamycin response;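 active = mean luciferase reporter signal, scaled so untreated is 0 and the glycosylation-blocking control 100, at or above a set limit in every replicate; inconclusive = mean reaches the limit but not every replicate does; inactive = mean below the limit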;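 note: luciferase carries N-glycosylation sites so blocking glycosylation raises the light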
# Numbers stand for hits; – = inactive; ? = inconclusive; · = no result shown; ! = not active in a repeat.
SMILES,PvdQ acylase,Vif inh,MITF act,esBAF inh,Wnt act,Glyco luc inh
Cn1c(=O)n(C)c2cc(NS(=O)(=O)c3ccccc3)ccc21,–,–,–,–,·,34
CN(C(=O)CCn1c(=S)oc2ccccc21)c1ccc(F)cc1,36,–,–,·,–,–
CC(=O)c1ccc(NC(=O)N2CCc3ccccc3C2)cc1,–,–,–,·,–,–
Cc1ccc(/C=N/Nc2ccc(Cl)nn2)cc1,–,–,95,·,37,–
Cc1ccc(C)c(N2CCN(C(=O)CCc3nc(-c4ccccc4F)no3)CC2)c1,–,–,–,–,–,–
C[C@H](CO)N1C[C@H](C)[C@H](CN(C)C(=O)Nc2ccccc2)Oc2c(cccc2N(C)C)C1=O,·,·,·,–,·,·
Cc1ccc(N/N=C/C=C/c2ccco2)cc1,–,–,99,·,–,–
Cc1nc(SCc2nc3ccccc3[nH]2)c2oc3cc([N+](=O)[O-])ccc3c2n1,–,–,–,49.0,–,–
C/C(=N\NC(=O)c1ccccn1)c1ccc(Cl)cc1,·,–,·,·,47,–
CS(=O)(=O)Nc1ccc2c(c1)[C@H]1C[C@H](CC(=O)NCc3ccc(-c4ccccc4)cc3)O[C@@H](CO)[C@H]1O2,·,·,·,–,·,·
O=C(COc1ccccc1Br)c1ccc2c(c1)OCO2,–,–,–,43.0,–,–
CC(=O)c1ccc(NC(=O)c2ccc3snnc3c2)cc1,–,–,84.8,62.9,–,–
CC1Oc2ccccc2C=C1/C=N/NC(=O)c1ccccc1 (stereo unspecified),–,–,89,·,37,–
CCC(C)NC(=O)c1cc(-c2ccccc2O)on1 (stereo unspecified),–,–,·,57,–,–
CN1C(=O)c2cc(NC(=O)C3CCCC3)ccc2OC[C@@H]2O[C@@H](CC(=O)Nc3ccccc3)CC[C@H]21,·,·,·,–,·,·
Cc1cccn2c1nc(=S)n2C(=O)c1ccco1,–,–,–,·,72,–
O=C(COc1ccccc1CNCc1ccccc1)Nc1ccccc1,–,–,–,–,·,47
CC(=O)Nc1cc(C(=O)c2ccccc2)ccc1N1CCOCC1,–,–,·,–,·,–
O=c1c2ccccc2nc2sc(Nc3ccc(F)cc3)nn12,–,–,–,?,–,–
CC(=O)N(CCC1(C(C)C)CCOC(C)(C)C1)Cc1ccco1 (stereo unspecified),–,–,–,–,–,–
C[C@@H]1CN([C@@H](C)CO)C(=O)c2cc(NS(=O)(=O)c3ccc(Cl)cc3)ccc2O[C@@H]1CN(C)S(C)(=O)=O,·,·,·,–,·,·
COc1ccc(NC(=O)CCN2C(=O)C3CC=CCC3C2=O)cc1S(=O)(=O)N1CCCCC1 (stereo unspecified),–,73,–,·,–,–
C[C@@H]1CCCCO[C@@H](CN(C)S(C)(=O)=O)[C@H](C)CN([C@@H](C)CO)C(=O)c2cc(NC(=O)c3ccccc3)ccc2O1,·,·,·,–,·,·
CC(=O)Nc1nc2c(C)c(Cl)ccc2s1,–,–,–,–,–,–
COc1ccc2cc(N3CCCC3=O)ccc2c1,–,–,–,48.2,–,–
SMILES,PvdQ acylase,Vif inh,MITF act,esBAF inh,Wnt act,Glyco luc inh
c1ccc(NC2=Nc3ccccc3CC2)cc1,–,–,?,46,·,–
CC(=O)c1cccc(NC(=O)COC(=O)c2ccccc2C)c1,–,–,96.9,44.3,–,–
O=C(COC(=O)c1c(F)cccc1F)Nc1ccccc1OC(F)F,–,50.6,–,–,–,–
C[C@@H]1CN([C@H](C)CO)C(=O)Cc2cc(NC(=O)Nc3ccc4c(c3)OCO4)ccc2O[C@H]1CN(C)Cc1ccncc1,·,·,·,–,·,·
Cc1ccc(S(=O)(=O)N(C)C[C@@H]2Oc3ccc(NC(=O)NC4CCCCC4)cc3C(=O)N([C@H](C)CO)C[C@@H]2C)cc1,·,·,·,–,·,·
CCCNC(=O)Nc1ccc2c(c1)C(=O)N(C)C[C@@H](OC)[C@H](C)CN(C(=O)C1CCOCC1)[C@@H](C)CO2,·,·,·,–,·,·
C[C@H]1CCCCO[C@H](CN(C)C)[C@@H](C)CN([C@@H](C)CO)C(=O)c2cc(NC(=O)Nc3ccc(F)cc3)ccc2O1,·,·,·,–,·,·
Cc1ccc(-c2ccc(/C=N/NC(N)=S)o2)cc1,–,–,·,·,58.0,–
CN1c2ccsc2/C(=N/Nc2ccccc2)CS1(=O)=O,–,–,–,58,–,–
O=C1NC(=O)/C(=C/c2ccccn2)S1,–,–,–,45,–,–
COC(C(=O)N1CCC(n2nccc2NC(=O)C2CC2)CC1)c1ccccc1 (stereo unspecified),–,–,–,44.4,–,–
COc1cccc2c(=O)c3ccccc3oc12,–,–,?,66,–,–
C[C@@H]1CCCCO[C@H](CN(C)S(=O)(=O)c2cn(C)cn2)[C@@H](C)CN([C@@H](C)CO)C(=O)c2cc(NC(=O)Cc3ccccc3)ccc2O1,·,·,·,–,·,·
Cc1cccc(C)c1OCC(=O)Nc1ccc2c(c1)OCCO2,–,–,–,43.0,–,–
CCOc1cc(/C=N/NC(=O)CSc2nnc(C)s2)ccc1OCc1ccccc1Cl,–,–,–,·,52.3,–
COc1c(Cl)cc(C(=O)Nc2cccnc2)cc1Cl,·,·,·,–,–,–
CC(C)c1ccc(N=C2NN=C(c3cccs3)CS2)cc1,–,–,100,·,–,–
Cn1c(SCCOc2ccccc2Cl)nnc1-c1cccs1,–,–,–,–,–,–
N#Cc1c(N)nc2c(c1N)CC(COc1ccccc1)O2 (stereo unspecified),–,–,?,·,·,–
CC(=O)Nc1ccc(/C=C/c2nc(-c3ccccc3O)n[nH]2)cc1,–,–,–,73,–,–
Cc1ccc(-c2csc(NC(=O)N3CCOCC3)n2)cc1,–,–,–,83.5,–,–
O=C(N[C@@H]1C=C[C@H](CC(=O)N2CCc3ccccc3C2)O[C@H]1CO)C1CC1,·,·,·,–,·,·
NNC(=O)c1ccc2nc(-c3ccc(Br)cc3)cn2c1,–,–,92.8,·,–,116.1
O=C(C[C@H]1C=C[C@H](NC(=O)c2cccnc2)[C@@H](CO)O1)NCCN1CCCCC1,·,·,·,–,·,·
O=c1[nH]c(=O)n(C2OC(CO)C(O)C2O)cc1Br (stereo unspecified),–,–,–,–,–,–
SMILES,PvdQ acylase,Vif inh,MITF act,esBAF inh,Wnt act,Glyco luc inh
CN(C(=O)CSc1ncnc2sccc12)C1CCS(=O)(=O)C1 (stereo unspecified),–,–,–,–,–,–
COc1ccc(OC)c(NC(=O)c2cc3ccccc3cc2OC)c1,–,51,–,–,–,–
CCOC(=O)Nc1ccc2c(c1)C(=NO)c1ccccc1-2,–,–,–,·,55,–
Cc1ccc(S(=O)(=O)Nc2ccc3c(c2)C(=O)N([C@@H](C)CO)C[C@H](C)[C@H](CN(C)CC2CCCCC2)O3)cc1,·,·,·,–,·,·
Cc1cc(NC(=O)c2ccc3[nH]c(C)c(C)c3c2)ccn1,–,–,–,–,–,–
CCCCCCn1c(N(CC)CC)nc2c1c(=O)[nH]c(=O)n2C,–,52,–,–,·,–
CCOc1ccc(N2C(=O)c3ccccc3C2=O)cc1,–,–,–,43,·,–
C[C@@H]1CCCCO[C@@H](CN(C)C(=O)c2ccncc2)[C@@H](C)CN([C@@H](C)CO)C(=O)c2cc(NS(=O)(=O)c3ccccc3)ccc2O1,·,·,·,–,·,·
COc1cc(OC)c(C(=O)NCc2ccco2)cc1OC,–,–,·,–,–,–

# Screens: PubChem, Broad Institute
